target: T1, Tyrosine-protein kinase ZAP-70 (Homo sapiens) (UniProt P43403); conditions: at 10 µM
T1 sequence (whole entry): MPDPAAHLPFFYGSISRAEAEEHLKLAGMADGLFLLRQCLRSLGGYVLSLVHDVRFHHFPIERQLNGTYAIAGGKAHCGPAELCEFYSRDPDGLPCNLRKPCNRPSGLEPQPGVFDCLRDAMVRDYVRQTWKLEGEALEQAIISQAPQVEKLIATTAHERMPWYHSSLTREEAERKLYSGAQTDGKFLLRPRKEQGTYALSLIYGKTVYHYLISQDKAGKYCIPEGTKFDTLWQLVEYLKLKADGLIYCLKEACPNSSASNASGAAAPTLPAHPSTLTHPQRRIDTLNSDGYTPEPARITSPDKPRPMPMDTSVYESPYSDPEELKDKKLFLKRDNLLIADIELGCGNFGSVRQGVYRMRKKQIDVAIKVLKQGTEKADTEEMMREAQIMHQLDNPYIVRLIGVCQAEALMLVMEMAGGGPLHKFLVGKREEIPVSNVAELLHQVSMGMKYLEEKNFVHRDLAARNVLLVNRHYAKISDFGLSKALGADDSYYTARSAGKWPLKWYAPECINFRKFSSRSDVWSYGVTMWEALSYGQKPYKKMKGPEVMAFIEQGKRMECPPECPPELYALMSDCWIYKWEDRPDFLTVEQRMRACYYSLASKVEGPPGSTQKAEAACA

Row | SMILES | residual activity
1 | O=C1NC(=O)/C(=C/c2ccc3c(c2)OC(F)(F)O3)S1 | 102%
2 | COc1cc2ncnc(Nc3cccc(Cl)c3)c2cc1OC | 125%
3 | Oc1ccc(-c2nc(-c3ccc(F)cc3)c(-c3ccncc3)[nH]2)cc1 | 119%
4 | Nc1nccc(-c2c(-c3ccc(F)cc3)ncn2C2CCNCC2)n1 | 124%
5 | O=C(O)/C=C/c1cc(Br)c(Br)c(Br)c1Br | 82%
6 | Cc1nc2cc3nc(-c4cccs4)cnc3cc2n1C | 115%
7 | O=C1Cc2c([nH]c3ccc([N+](=O)[O-])cc23)-c2ccccc2N1 | 105%
8 | CO[C@H]1C[C@@H]2CC[C@@H](C)[C@@](O)(O2)C(=O)C(=O)N2CCCC[C@H]2C(=O)O[C@H]([C@H](C)C[C@@H]2CC[C@@H](O)[C@H](OC)C2)CC(=O)[C@H](C)/C=C(\C)[C@@H](O)[C@@H](OC)C(=O)[C@H](C)C[C@H](C)/C=C/C=C/C=C/1C | 121%
9 | O=C1NC(=O)c2c1c1c3ccccc3[nH]c1c1[nH]c3cc(Br)ccc3c21 | 90%
10 | NC(=O)c1ccc2[nH]c(-c3ccc(Oc4ccc(Cl)cc4)cc3)nc2c1 | 96%
11 | O=Nc1c(-c2c(O)[nH]c3ccccc23)[nH]c2ccccc12 | 91%
12 | CNc1cc2c(Nc3cccc(Br)c3)ncnc2cn1 | 108%
13 | N#C/C(=C\c1ccc(O)c(O)c1)C(=O)NCc1ccccc1 | 129%
14 | O=C1NC(=O)/C(=C\c2ccc3nccnc3c2)S1 | 94%
15 | CC(C)n1cnc2/c(=N/c3cccc(Cl)c3)nc(NCCO)[nH]c21 | 117%
16 | O=C1Nc2ccccc2/C1=C1/Nc2ccccc2/C1=N\OCCC(O)CO (stereo unspecified) | 98%
17 | N#C/C(=C(\N)Sc1ccc(N)cc1)c1ccccc1C(F)(F)F | 101%

Row | SMILES | residual activity
18 | O=C1NC(=O)c2cc(Nc3ccc(F)cc3)c(Nc3ccc(F)cc3)cc21 | 119%
19 | Cn1c2ccccc2c2c3c(c4c5ccccc5n(CCC#N)c4c21)CNC3=O | 111%
20 | O=c1cc(N2CCNCC2)oc2c(-c3ccccc3)cccc12 | 99%
21 | O=C1NC(=O)c2c1c1c3ccccc3[nH]c1n1cncc21 | 102%
22 | CC(C)(C)n1nc(Cc2cccc3ccccc23)c2c(N)ncnc21 | 110%
23 | CC(C)c1nn(-c2c(Cl)cccc2Cl)c2nc(Cc3ccc(OCCO)cc3)[nH]c(=O)c12 | 84%
24 | CCOc1cc2ncnc(Nc3cccc(Br)c3)c2cc1OCC | 119%
25 | CO[C@H]1[C@@H](OC)C[C@H](C)[C@@H](OC)C2=CC(=O)C=C(NC(=O)/C(C)=C/C=C/[C@H](OC)[C@@H](OC(N)=O)/C(C)=C/[C@@H]1C)C2=O | 112%
26 | Fc1ccc(-c2nc3n(c2-c2ccncc2)CCS3)cc1 | 124%
27 | O=C1c2ccccc2-[n+]2ccc3c([nH]c4ccccc43)c21 | 132%
28 | CC(C)[C@H](CO)Nc1nc(Nc2cc(N)cc(Cl)c2)c2ncn(C(C)C)c2n1 | 98%
29 | CC#CC(=O)Nc1cc2c(Nc3ccc(F)c(Cl)c3)ncnc2cn1 | 100%
30 | COc1ccc(OC)c2c(=S)c3ccccc3[nH]c12 | 88%
31 | Cn1cc(/C=C2\C(=O)Nc3ccc(S(N)(=O)=O)cc32)c2ccccc21 | 125%
32 | Nc1n[nH]c2nnc(-c3c(-c4ccccc4)nn4ccccc34)cc12 | 81%
33 | Nc1ncnc2c1c(-c1ccc(Oc3ccccc3)cc1)cn2C1CCCC1 | 99%

target: RAF proto-oncogene serine/threonine-protein kinase (Homo sapiens) (UniProt P04049); conditions: at 10 µM
Sequence (P04049 whole entry): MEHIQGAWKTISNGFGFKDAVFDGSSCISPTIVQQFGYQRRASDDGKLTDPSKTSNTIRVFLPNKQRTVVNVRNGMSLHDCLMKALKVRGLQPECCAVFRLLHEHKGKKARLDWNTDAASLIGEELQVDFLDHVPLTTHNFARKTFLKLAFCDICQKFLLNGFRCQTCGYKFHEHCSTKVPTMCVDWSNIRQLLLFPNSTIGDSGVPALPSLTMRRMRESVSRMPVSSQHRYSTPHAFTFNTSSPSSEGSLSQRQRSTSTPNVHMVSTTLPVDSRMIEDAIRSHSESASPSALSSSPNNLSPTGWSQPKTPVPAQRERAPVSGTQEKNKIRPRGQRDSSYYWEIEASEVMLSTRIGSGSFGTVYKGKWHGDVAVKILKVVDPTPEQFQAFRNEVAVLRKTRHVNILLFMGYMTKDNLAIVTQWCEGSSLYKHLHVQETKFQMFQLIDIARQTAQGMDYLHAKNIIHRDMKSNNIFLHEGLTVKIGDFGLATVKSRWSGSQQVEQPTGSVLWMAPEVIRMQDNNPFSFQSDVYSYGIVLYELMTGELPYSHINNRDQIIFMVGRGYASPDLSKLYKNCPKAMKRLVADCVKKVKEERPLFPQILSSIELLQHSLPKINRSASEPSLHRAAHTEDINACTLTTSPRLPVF

Row | SMILES | residual activity
34 | CN[C@@H]1C[C@H]2O[C@@](C)([C@@H]1OC)n1c3ccccc3c3c4c(c5c6ccccc6n2c5c31)C(=O)NC4 | 99%
35 | Oc1ccc(-c2nc(-c3ccc(F)cc3)c(-c3ccncc3)[nH]2)cc1 | 1%
36 | CC(C)(C)c1cc(C=C(C#N)C#N)cc(Br)c1O | 70%

Reference: ChEMBL document CHEMBL2218924, “A broad activity screen in support of a chemogenomic map for kinase signalling research and drug discovery” (Biochem J, 2013)
